Screening results: PubChem BioAssay, National Center for Advancing Translational Sciences (NCATS)
This excerpt belongs to a sample that is enriched for hits.
Cycloheximide cs – Cycloheximide Counterscreen for Small Molecule Inhibitors of Shiga Toxin | cell reporter, cycloheximide protein synthesis inhibition counterscreen | max response, % | 300,000 compounds, 12% hits; in the data active = max response mostly above about 13%, no sharp cut-off; inactive = mostly below about 14%; note: read at 38.3 µM for the half of the compounds with a filed dose; 0% is about no effect
SARS PLpro yeast-1 – qHTS of Yeast-based Assay for SARS-CoV PLP. S. cerevisiae expressing SARS-CoV PLpro, growth rescue. Potency, µM (titrated, usually from 32.9 µM), without a hit: at the top dose activity, positive = growth rescue, actives largely listed as activators. 330,000 compounds, 0.19% hits. AID 485353, 2010; note: potency is the fitted concentration of half-maximal effect; 0% is about no effect; nearly all actives have a fitted effect of over 55% in size
LmPK inh – qHTS Assay for Inhibitors of Leishmania Mexicana Pyruvate Kinase (LmPK). Q27686. AID 1721, 2009. purified LmPK, Kinase-Glo ATP luminescence, 1 h. Potency, µM (series often up to 57.5 µM), without a hit: at the highest dose activity change, negative = inhibition, most hits filed as inhibitors. 290,000 compounds, 0.37% hits; active = well fitted curve in the direction sought with a large enough effect; inconclusive = small, poorly fitted or top-dose-only effect, or another doubt; inactive = no such curve, though single readings can be large; an effect the other way counts as inactive or inconclusive; note: potency is the fitted concentration of half-maximal effect; % is set by controls: 0 for no effect and ±100 for the full control effect
Target sequence (Q27686 whole entry, looked up): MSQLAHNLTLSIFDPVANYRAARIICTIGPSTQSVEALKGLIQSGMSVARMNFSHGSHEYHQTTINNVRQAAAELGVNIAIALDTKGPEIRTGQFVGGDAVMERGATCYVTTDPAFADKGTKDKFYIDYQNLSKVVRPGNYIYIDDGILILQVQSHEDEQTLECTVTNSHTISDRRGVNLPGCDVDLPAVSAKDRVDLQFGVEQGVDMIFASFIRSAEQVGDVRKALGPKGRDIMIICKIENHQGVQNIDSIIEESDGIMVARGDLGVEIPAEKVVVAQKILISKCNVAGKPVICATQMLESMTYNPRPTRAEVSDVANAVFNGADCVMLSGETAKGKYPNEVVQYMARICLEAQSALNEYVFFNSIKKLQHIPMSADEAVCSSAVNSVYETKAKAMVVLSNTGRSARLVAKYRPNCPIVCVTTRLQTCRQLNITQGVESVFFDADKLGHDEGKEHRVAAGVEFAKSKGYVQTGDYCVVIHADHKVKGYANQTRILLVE
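Purified LmPK (0.1 nM) with 0.5 mM PEP and 0.1 mM ADP in imidazole buffer pH 7.2 with MgCl2/KCl, 1 h at room temperature. ATP formed was read by luciferase luminescence and normalized to no-enzyme and uninhibited controls.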
TbPYK inhibitor – qHTS of Trypanosoma Brucei Inhibitors | pyruvate kinase (Trypanosoma brucei), Q57TT1 | TbPYK enzyme, Kinase-Glo Plus ATP luminescence, 45 min | Potency, µM (doses to about 76.8 µM), for inactives: top-dose activity, negative = inhibition, usual class: inhibitors | 410,000 compounds, 0.12% hits; active = well fitted curve in the direction sought with a large enough effect; inconclusive = small, poorly fitted or top-dose-only effect, or another doubt; inactive = no such curve, though single readings can be large; an effect the other way counts as inactive or inconclusive; note: potency is the fitted concentration of half-maximal effect; % is set by controls: 0 for no effect and ±100 for the full control effect; nearly all actives have a fitted effect of over 50% in size
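Enzyme and substrate buffer are dispensed first and compound is pin-transferred. ADP at 130 uM final then starts the reaction, which runs 45 min at room temperature. Detection reagent is added for 10 min before luminescence is imaged.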
Shiga inhibitor – A qHTS for Small Molecule Inhibitors of Shiga Toxin; 290,000 compounds, 9.2% hits; inhibition, % at 38.7 µM; Vero cells, Shiga toxin protein synthesis inhibition reporter; AID 2315, 2010; in the data active = inhibition mostly above about 28%, no sharp cut-off; inactive = mostly below about 43%; note: 0% is about no effect
NS1 inh – qHTS Assay for Inhibitors of Influenza NS1 Protein Function | Potency, µM (titrated, usually from 46.1 µM), inactives show at the top dose activity, positive = more growth | 270,000 compounds, 0.4% hits | AID 2326, 2010; note: potency is the fitted concentration of half-maximal effect; actives are rising curves; nearly all actives have a fitted effect of over 50% in size
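Recovery from NS1-induced slow growth read by OD600 in budding yeast switched to galactose assay medium (pH 6.0, -URA) at 1:100 dilution. Compound 23 nl per well; the matching strain lacking NS1 serves as control.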
SARS PLpro yeast-2 – qHTS of Yeast-based Assay for SARS-CoV PLP: Hit Validation | yeast expressing SARS-CoV PLpro, growth phenotype rescue | shares compounds with SARS PLpro yeast-1 | calls only | 1,000 compounds, 19% hits; call rule not given here
Active calls of the source: *. Unless noted, calls come from the whole dose curve.

What do the screens show for `Cc1cc(/C=N/NC(N)=S)c(C)n1-c1ccc(Cl)cc1`?
Cycloheximide cs: 15; SARS PLpro yeast-1: 11µM*; LmPK inh: -1%; TbPYK inhibitor: -12%; Shiga inhibitor: 14; NS1 inh: 14%; SARS PLpro yeast-2: inactive

Results for COc1ccc(C(c2oc(CO)cc(=O)c2O)c2oc(CO)cc(=O)c2O)cc1 ?
Cycloheximide cs: 1; SARS PLpro yeast-1: 4.5µM*; LmPK inh: 2%; TbPYK inhibitor: -1%; Shiga inhibitor: 18; NS1 inh: 4%; SARS PLpro yeast-2: active

Results for CC1CCC(Nc2nc3c(-c4ccc(Cl)cc4)nnn3c3ccccc23)CC1 (stereo unspecified) ?
TbPYK inhibitor: 2%

How did COCC1CCCN(C(=O)c2cc(COc3ccc(C(C)=O)cc3)on2)C1 (stereo unspecified) do in these assays?
TbPYK inhibitor: 2%

How did C/C(=N\NC(=O)CCCNc1ccccc1)c1ccncc1 do in these assays?
Cycloheximide cs: -1; SARS PLpro yeast-1: 1%; LmPK inh: -11%; TbPYK inhibitor: -4%; Shiga inhibitor: -4; NS1 inh: -3%

How did COc1ccc(-c2cn3c(C)c(C(=O)N4CCc5ccccc5C4)sc3n2)cc1 do in these assays?
Cycloheximide cs: -5; SARS PLpro yeast-1: -17%; LmPK inh: -2%; TbPYK inhibitor: -3%; Shiga inhibitor: -3; NS1 inh: -26%

How did CC1CCN(c2c([N+](=O)[O-])nn(-c3ccc4c(c3)OCCO4)[n+]2[O-])CC1 do in these assays?
Cycloheximide cs: 61*; SARS PLpro yeast-1: 4µM*; LmPK inh: 6%; TbPYK inhibitor: 2%; Shiga inhibitor: 162*; NS1 inh: -4%; SARS PLpro yeast-2: inactive

How did CCc1ccc(-n2nc3ccc(NC(=O)COc4ccc(OC)cc4)cc3n2)cc1 do in these assays?
TbPYK inhibitor: -10%

What do the screens show for `COc1ccccc1N1CCN(Cc2cnc3ccc(Cl)cn23)CC1`?
Cycloheximide cs: 1; SARS PLpro yeast-1: 0%; LmPK inh: 3%; TbPYK inhibitor: -6%; Shiga inhibitor: -5; NS1 inh: 0%

Results for CCOC(=O)N1CCC(N2Cc3cccc(C(=O)N4CCN(C5CCCCC5)CC4)c3C2=O)CC1 ?
Cycloheximide cs: -9; SARS PLpro yeast-1: 20µM*; LmPK inh: 5%; TbPYK inhibitor: 2%; Shiga inhibitor: 32; NS1 inh: -9%; SARS PLpro yeast-2: inactive

What do the screens show for `O=C(COc1ccc(Cl)cc1)N(Cc1ccc(F)cc1)C1CCS(=O)(=O)C1` (stereo unspecified)?
Cycloheximide cs: 2; SARS PLpro yeast-1: 3%; LmPK inh: 1%; TbPYK inhibitor: -1%; Shiga inhibitor: 17; NS1 inh: -15%

How did C/C(=N\NC(N)=S)C1(C)CCCCC1 do in these assays?
Cycloheximide cs: -3; SARS PLpro yeast-1: 18µM*; LmPK inh: 1%; TbPYK inhibitor: 4%; Shiga inhibitor: -8; NS1 inh: 5%; SARS PLpro yeast-2: active

What do the screens show for `O=C(Cc1ccc(F)cc1)Nc1nccs1`?
Cycloheximide cs: 2; SARS PLpro yeast-1: -2%; LmPK inh: 3%; TbPYK inhibitor: -3%; Shiga inhibitor: 2; NS1 inh: 22%

How did Cc1cc(C(=O)NN=C2CCCCC2)c2ccccc2n1 do in these assays?
Cycloheximide cs: 1; SARS PLpro yeast-1: 13µM*; LmPK inh: -5%; TbPYK inhibitor: -2%; Shiga inhibitor: -6; NS1 inh: 11%; SARS PLpro yeast-2: inactive

How did Cc1onc(-c2ccccc2)c1C(=O)NC(=S)NNC(=O)c1ccc(O)cc1O do in these assays?
Cycloheximide cs: -2; SARS PLpro yeast-1: 14µM*; LmPK inh: 3%; TbPYK inhibitor: -2%; Shiga inhibitor: 11; NS1 inh: 28%; SARS PLpro yeast-2: active

Results for Oc1c(C(c2ccc(Cl)cc2)N2CCCC2)cc(Cl)c2cccnc12 (stereo unspecified) ?
Cycloheximide cs: 5; LmPK inh: 4%; TbPYK inhibitor: -1%; Shiga inhibitor: 2; NS1 inh: 29%; SARS PLpro yeast-2: inactive

Results for CCc1ccc(NCc2cc3ccc(OC)cc3n(CC(=O)Nc3ccc(C(C)C)cc3)c2=O)cc1 ?
TbPYK inhibitor: 2%

How did O=C(COc1ccc(F)c(Cl)c1)N1CCN(c2ccccn2)CC1 do in these assays?
Cycloheximide cs: -4; SARS PLpro yeast-1: inconclusive; LmPK inh: -8%; TbPYK inhibitor: -2%; Shiga inhibitor: 7; NS1 inh: -17%; SARS PLpro yeast-2: inactive

What do the screens show for `CCOc1ccc(CCNC(=O)c2ccc(CS(=O)Cc3ccc(Cl)cc3)o2)cc1` (stereo unspecified)?
Cycloheximide cs: 5; SARS PLpro yeast-1: inconclusive; LmPK inh: 2%; TbPYK inhibitor: 10%; Shiga inhibitor: 16; NS1 inh: 9%; SARS PLpro yeast-2: inactive

How did CCN(CC)S(=O)(=O)c1cccc(C(=O)N/N=C/c2ccc(O)c(O)c2O)c1 do in these assays?
Cycloheximide cs: -3; SARS PLpro yeast-1: 5µM*; LmPK inh: 0%; TbPYK inhibitor: inconclusive; Shiga inhibitor: 4; NS1 inh: 15%; SARS PLpro yeast-2: active

How did Cc1cccc(CSCCNC(=O)C2CCN(S(=O)(=O)Cc3ccccc3)CC2)c1 do in these assays?
TbPYK inhibitor: 3%

What do the screens show for `Cc1ccc(S(=O)(=O)N2C[C@H]3[C@H]4C(=O)N(Cc5ccccc5)C(=O)[C@H]4CC(=O)[C@H]3[C@@H]2c2ccccc2Cl)cc1`?
TbPYK inhibitor: 2%

How did c1ccc2scnc2c1 do in these assays?
TbPYK inhibitor: 1%

Results for Cc1ccc(NS(=O)(=O)c2c(C(=O)N3CCCC3)c(C)n(C)c2C)cc1 ?
Cycloheximide cs: 1; SARS PLpro yeast-1: -2%; LmPK inh: 2%; TbPYK inhibitor: -1%; Shiga inhibitor: -4; NS1 inh: -1%

How did CCN1CCCC1CN(Cc1cc2c(C)cc(C)cc2[nH]c1=O)C(=O)NC1CCCCC1 (stereo unspecified) do in these assays?
Cycloheximide cs: -6; SARS PLpro yeast-1: inconclusive; LmPK inh: 3%; TbPYK inhibitor: 1%; Shiga inhibitor: -3; NS1 inh: 17%; SARS PLpro yeast-2: inactive

What do the screens show for `O=C(c1ccc(-n2c(SCc3cccc(F)c3)nc3ccccc3c2=O)cc1)N1CCOCC1`?
Cycloheximide cs: -5; SARS PLpro yeast-1: 3.2µM*; LmPK inh: -1%; TbPYK inhibitor: -26%; Shiga inhibitor: -12; NS1 inh: 12%; SARS PLpro yeast-2: active

How did COc1ccc(C(NC(=O)c2cccnc2)c2cc(Cl)c3cccnc3c2O)cc1OC (stereo unspecified) do in these assays?
Cycloheximide cs: -2; SARS PLpro yeast-1: 2.2µM*; LmPK inh: -3%; TbPYK inhibitor: -10%; Shiga inhibitor: -10; NS1 inh: inconclusive; SARS PLpro yeast-2: inactive

What do the screens show for `COC(=O)c1sc(=S)sc1C(=O)OC`?
Cycloheximide cs: -3; SARS PLpro yeast-1: 6.3µM*; LmPK inh: 3%; TbPYK inhibitor: -12%; Shiga inhibitor: -7; NS1 inh: -12%; SARS PLpro yeast-2: inconclusive
